{"source": "PubChem BioAssay (EPA / NIEHS)", "note": "Activity calls are given as the source filed them. How the source made its calls: active means hit-call score of the fitted dose curve at least 0.9, where 1 is the maximum; inactive means score below 0.9.", "data": [{"read-out": "Monocyte Chemoattractant Protein-1 (MCP1), CCL2 (gene 6347)", "assay": "BSK_4H_MCP1: BioMAP Diversity Plus: 4H Assay for Monocyte Chemoattractant Protein-1 (MCP1) Biomarker Activity (AID 2283018)", "details": "primary human endothelial cells (HUVEC); actives raise or lower the signal", "method": "BSK_4H is a cell-based, multiplexed-readout assay that uses umbilical vein endothelium, a human vascular primary cell, with measurements taken at 24 hours after chemical dosing in a 96-well plate.BSK_4H_MCP1 is an assay component measured in the BSK_4H assay. It measures MCP-1 antibody related to regulation of gene expression using ELISA technology.Data from the assay component BSK_4H_MCP1 was analyzed into 1 assay endpoint. This assay endpoint, BSK_4H_MCP1, was analyzed with bidirectional fitting relative to DMSO as the negative control and baseline of activity. Using a type of binding reporter, gain or loss-of-signal activity can be used to understand changes in the signaling as they relate to the gene CCL2. Furthermore, this assay endpoint can be referred to as a primary readout, because this assay has produced multiple assay endpoints where this one serves a signaling function. To generalize the intended target to other relatable targets, this assay endpoint is annotated to the cytokine intended target family, where the subfamily is chemotactic factor.\nThe levels of cell surface (or secreted, indicated by the prefix \"s\") biomarker endpoints were measured by ELISA. Overt cytotoxicity to cells in confluent adherent cultures (all systems other than the BT system) was assessed by measuring total protein levels using sulforhodamine B (SRB) staining in parallel cultures at the time of biomarker measurements, indicated as SRB endpoints. For proliferation assays for adherent cell types, individual cell types are cultured at sub-confluence and relative cell numbers quantified by SRB staining at time points optimized for each system (48 h: 3C and CASM3C systems; 72 h: BT and HDF3CGF systems; 96 h: SAg system). SRB was performed by staining cells with 0.1% SRB after fixation with 10% TCA and reading wells at 560 nm.Viability and proliferation of PBMC (T cells) was quantified by Alamar Blue reduction for the SAg and BT systems. For PBMC viability (referred to as PBMC Cytotoxicity within the assay endpoint names), cells were plated (75,000/well in a 96-well plate) and then chemical samples added for 1 h before addition of activators, SEB and TSST-1 (20 ng/mL final concentration each). Cells were incubated for 90 h. Then, Alamar Blue (20 uL/well) (Invitrogen, Cat DAL1100) was added for 6 h, and the plates were read with a fluorescence microplate reader at 546/580 nm (excitation/emission). For PBMC proliferation, cells were plated and activated as above but incubated for only 16 h prior to addition of Alamar Blue. Plates were read after 6 h.", "values": [{"compound": "COCCOc1cc2cc(C(=O)NC3CCN(C(C)C)CC3)n(CC(=O)Nc3ccc(Cl)cn3)c2cn1", "outcome": "inactive"}, {"compound": "COC(=O)c1ccccc1O", "outcome": "inactive"}, {"compound": "CNS(=O)(=O)c1cc(C(=O)N2CCC(CCN3C4CCC3CC(n3c(C)nc5ccccc53)C4)(c3cccc(F)c3)CC2)c(Cl)cc1F", "note": "(stereo not given)", "outcome": "inactive"}, {"compound": "O=C1CCC(N2C(=O)c3ccccc3C2=O)C(=O)N1", "note": "(stereo not given)", "outcome": "inactive"}, {"compound": "CC(C)CCO", "outcome": "inactive"}, {"compound": "CCCCCCCCCCCCc1ccccc1", "outcome": "inactive"}, {"compound": "CCOC(=O)CC(CC(=O)OCC)(OC(C)=O)C(=O)OCC", "outcome": "inactive"}, {"compound": "Nc1ccc(Nc2ccccc2)cc1", "outcome": "inactive"}, {"compound": "CCc1cc(SCc2sc(-c3ccc(C(F)(F)F)cc3)nc2CN2CCN(c3ccc(OC)cc3)CC2)ccc1OCC(=O)O", "AC50": "8.42 µM (active)"}, {"compound": "CC(C)=CCC/C(C)=C\\CO", "outcome": "inactive"}, {"compound": "Fc1ccccc1[C@@H](F)COC1CCC(Nc2ncnc3[nH]ncc23)CC1", "note": "(stereo not given in full)", "outcome": "inactive"}, {"compound": "CNCc1ccc(NC(=O)c2c[nH]c3c2C(=O)CCC3)cc1", "outcome": "inactive"}, {"compound": "O=C1OC(=O)C2C3C=CC(C3)C12", "note": "(stereo not given)", "outcome": "inactive"}, {"compound": "CCCCCCc1ccc(O)cc1O", "AC50": "16.2 µM (active)"}, {"compound": "CC/C(=C\\C(=N/O)C(N)=O)C(C)[N+](=O)[O-]", "note": "(stereo not given)", "outcome": "inactive"}, {"compound": "COc1ccc2sc(C(=O)Nc3nnn[nH]3)c(OC(C)C)c2c1", "AC50": "26.9 µM (active)"}, {"compound": "O=C(O)CCN(C1(C(=O)NO)CCCC1)S(=O)(=O)c1ccc(Oc2ccc(F)cc2)cc1", "outcome": "inactive"}, {"compound": "CCN(C(=O)c1cc(C)cc(OC[C@H](C)Nc2ccncc2)c1)C(C)C", "outcome": "inactive"}, {"compound": "Cc1ccc(S(=O)(=O)O)cc1C", "outcome": "inactive"}, {"compound": "C1=CCCC=CCCC=CCC1", "outcome": "inactive"}, {"compound": "Cc1ccc(N)cc1O", "outcome": "inactive"}, {"compound": "Clc1nc(Cl)c(Cl)c(Cl)c1Cl", "outcome": "inactive"}, {"compound": "CCCCC(CC)COC(=O)CCCCCCCCC(=O)OCC(CC)CCCC", "note": "(stereo not given)", "outcome": "inactive"}, {"compound": "CC[C@H](C)C(=O)O[C@H]1C[C@@H](C)C=C2C=C[C@H](C)[C@H](CC[C@@H]3C[C@@H](O)CC(=O)O3)[C@H]21", "AC50": "1.98 µM (active)"}, {"compound": "C=CCCCCCCCCC(=O)O", "outcome": "inactive"}, {"compound": "CC(C)CC(C)(O)C#CC(C)(O)CC(C)C", "note": "(stereo not given)", "outcome": "inactive"}, {"compound": "CC1(C)C(=O)N(Br)C(=O)N1Br", "outcome": "inactive"}, {"compound": "O=C1CCCCCN1", "outcome": "inactive"}, {"compound": "CC(C)CCCCCCOC(=O)c1ccc(C(=O)OCCCCCCC(C)C)c(C(=O)OCCCCCCC(C)C)c1", "outcome": "inactive"}, {"compound": "COC(=O)CC(=O)OC", "outcome": "inactive"}, {"compound": "O=C(O)c1cccc(Oc2ccccc2)c1", "outcome": "inactive"}, {"compound": "CCCCCCCCO", "outcome": "inactive"}, {"compound": "CC(=O)OCCC(C)C", "outcome": "inactive"}, {"compound": "O=P(OC(CCl)CCl)(OC(CCl)CCl)OC(CCl)CCl", "outcome": "inactive"}, {"compound": "CC(=O)OC[C@H]1O[C@@](COC(C)=O)(O[C@H]2O[C@H](COC(C)=O)[C@@H](OC(C)=O)[C@H](OC(C)=O)[C@H]2OC(C)=O)[C@@H](OC(C)=O)[C@@H]1OC(C)=O", "outcome": "inactive"}, {"compound": "COc1ccc(-n2nc(C(F)F)cc2-c2ccc(S(C)=O)cc2)cc1", "note": "(stereo not given)", "outcome": "inactive"}, {"compound": "CCOCCOCCOCCO", "outcome": "inactive"}, {"compound": "Cn1c(=O)c2c(ncn2C)n(C)c1=O", "outcome": "inactive"}, {"compound": "CC(C)=CCCC(C)CCO", "note": "(stereo not given)", "outcome": "inactive"}, {"compound": "CC(C)c1cccc(C(C)C)c1N1C(=O)c2ccc(O)cc2C1=O", "AC50": "4.76 µM (active)"}]}]}
